# An excerpt weighted towards active compounds, which were near 28% of everything screened.
# CYP2C9 activ: human CYP2C9 activators, primary screen, biochemical, luminescence | activation factor at 5 µM | AID 1024, 2008 | 96,000 compounds, 1.4% hits | Cytochrome P450 2C9 (Homo sapiens), P11712 | recombinant CYP2C9, luciferin-H conversion; active compounds read high; factor 1 = untreated enzyme, 0 = blocked;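 active = activation factor of 2 or more for CYP2C9 at a 5 µM dose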
# Target sequence (P11712 whole entry, looked up): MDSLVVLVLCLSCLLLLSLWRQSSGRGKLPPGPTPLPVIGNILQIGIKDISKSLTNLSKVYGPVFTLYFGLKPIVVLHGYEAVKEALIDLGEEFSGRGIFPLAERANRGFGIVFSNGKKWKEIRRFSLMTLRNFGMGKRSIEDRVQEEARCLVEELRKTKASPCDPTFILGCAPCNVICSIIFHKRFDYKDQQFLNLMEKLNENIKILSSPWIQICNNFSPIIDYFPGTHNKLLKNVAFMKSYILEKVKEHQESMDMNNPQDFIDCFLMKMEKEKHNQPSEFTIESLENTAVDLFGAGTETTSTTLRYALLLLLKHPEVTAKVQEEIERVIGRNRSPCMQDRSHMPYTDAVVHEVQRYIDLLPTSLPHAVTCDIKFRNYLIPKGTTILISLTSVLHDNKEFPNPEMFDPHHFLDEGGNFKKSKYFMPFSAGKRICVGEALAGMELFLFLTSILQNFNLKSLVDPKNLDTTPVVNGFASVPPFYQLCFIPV
# CYP2C19 activ: human CYP2C19 activators, primary screen, biochemical, luminescence; recombinant CYP2C19, luciferin-H EGE luminescence; active compounds read high; 0 = fully inhibited enzyme, 1 = untreated enzyme; 96,000 tested, under 10 active; activation factor at 5 µM; AID 1025, 2008;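 active = activation factor of at least 2 at 5 µM in the primary screen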
# Pyk2 oligo antag: antagonists of Pyk2 self-association, primary screen, Q293 cells, FERM NanoBiT luminescence, HTS; Protein-tyrosine kinase 2-beta (Homo sapiens), Q14289; active compounds read low; z-score (the deposit names both 25 µM and 10 µM); 99,000 compounds, 0.83% hits;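 active = Z-score of -3 or lower, scaled per plate to the spread of control and sample wells; inactive = z-score above -3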;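 also: negative z-score means lost luminescence so less FERM oligomerization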
# CYP2C9 inh: blockers of cytochrome P450 2C9 activity – biochemical, luminescence, ADME assay, primary screen. P11712. CYP2C9 Supersomes, luciferin-H conversion. inhibition, % at 5 µM. 96,000 compounds, 20% hits. AID 777, 2007;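 active = blocking of liver enzyme CYP2C9 beyond about 50% at 5 µM, limit read from the data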
# CYP2C19 inhib: blockers of cytochrome P450 2C19 activity – biochemical, luminescence, ADME assay, primary screen; inhibition, % at 5 µM; CYP2C19 Supersomes, luciferin-H EGE luminescence, 30 min; AID 778, 2007; 96,000 compounds, 21% hits;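 active = CYP2C19 inhibition above a set limit at 5 µM in the primary screen, cut at about 50% in these data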
# Hits are given with their value; i = inactive; nt = no result given.
SMILES,CYP2C9 activ,CYP2C19 activ,Pyk2 oligo antag,CYP2C9 inh,CYP2C19 inhib
COCCCn1c(SCc2ccccc2)nc2cc(OC)c(OC)cc2c1=N,i,i,i,63.5,53.8
CCOC(=O)c1c(CC(C)C)csc1NC(=O)C(C)C,i,i,i,i,i
Cc1nc2c(-c3ccc(F)cc3)c(C)nn2c(C)c1CCC(=O)N1CCOCC1,i,i,nt,i,51
Cc1ccc(NC(=O)CCn2cnc3ccccc3c2=O)cc1Cl,nt,nt,i,nt,nt
CCCCOC(=O)c1cc(-c2ccc(/C=N/n3cnnc3)o2)ccc1Cl,nt,nt,i,nt,nt
CCOc1ccccc1NC(=O)N1CCC(NC(=O)c2ccccc2C)CC1,2.3,i,i,i,i
COCC(C)n1c(C)cc(C(=O)COC(=O)c2c(C)nn(-c3ccccc3)c2C)c1C (stereo not drawn),i,i,i,i,61.8
COc1ccc(C(=O)c2ccccc2)c2c(O)ccc(C(=O)c3ccccc3)c12,i,i,i,i,i
Cn1c(=O)n(C)c2cc([N+](=O)[O-])c(N3CCN(S(=O)(=O)c4ccc5ccccc5c4)CC3)cc21,i,i,i,i,73.4
COc1ccc(CCNC(=O)c2cc3sc(Cl)cc3n2C)cc1OC,i,i,nt,73.8,69.0
COc1ccc(C2CC(c3cc(OC)ccc3OC)n3nnnc3N2)cc1 (stereo not drawn),i,i,i,78.3,97.7
COc1ccc(NC(=O)c2cccc(Cn3cc(Br)cn3)c2)cn1,i,i,i,78,71
CC(=O)Nc1cccc(NC(=O)CCc2ccccc2)c1,i,i,i,i,i
COC(=O)CN(C#N)c1nc(SC)nc(N(C)C)n1,i,i,i,i,56
CC1=C(C)[N+](=O)C2CCCCC2N1[O-] (stereo not drawn),i,i,i,i,i
COC(=O)c1ccc(NC(=O)NS(=O)(=O)c2ccc(C)cc2)cc1,i,i,i,i,i
COc1ccc2sc(N3C(=O)C4CC=C(C)CC4C3=O)nc2c1 (stereo not drawn),i,i,i,79.7,61.0
C=CCn1c(C)cc(C(=O)CSc2nnc(NCc3ccccc3)s2)c1C,nt,nt,i,nt,nt
Cc1nnc(SCC(=O)Nc2cccc(C(F)(F)F)c2)[nH]c1=O,i,i,i,i,i
O=[N+]([O-])c1ccc(OC/C=C2\Oc3ccc([N+](=O)[O-])cc3C2N2CCOCC2)cc1 (stereo not drawn),i,i,i,i,71
O=C(Cc1cn2ccsc2n1)Nc1cccc2cnccc12,i,i,i,i,i
O=C(COC(=O)c1cnccn1)c1ccccc1,i,i,i,81.7,i
